hcGAS inh: human cGAS inhibition | Q8N884 | inhibition, % at 12.5 µM | actives 0.081% (n = 290,000) | AID 1259398 | recombinant h-cGAS, ATP depletion, Kinase-Glo luminescence
NPYLR7 ag: activates Aedes aegypti NPYLR7 receptor | HEK293T NPYLR7/Galpha15, GCaMP6s calcium fluorescence | activation, % at 10 µM | actives 0.15% (n = 270,000) | AID 1259423; in the data active = activation above about 40%
mcGAS lum: blocks mouse cGAS activity; Q8C6L5; inhibition, % at 12.5 µM; recombinant cGAS, Kinase-Glo ATP depletion luminescence; actives 0.15% (n = 160,000)
Target sequence (Q8C6L5 whole entry, looked up): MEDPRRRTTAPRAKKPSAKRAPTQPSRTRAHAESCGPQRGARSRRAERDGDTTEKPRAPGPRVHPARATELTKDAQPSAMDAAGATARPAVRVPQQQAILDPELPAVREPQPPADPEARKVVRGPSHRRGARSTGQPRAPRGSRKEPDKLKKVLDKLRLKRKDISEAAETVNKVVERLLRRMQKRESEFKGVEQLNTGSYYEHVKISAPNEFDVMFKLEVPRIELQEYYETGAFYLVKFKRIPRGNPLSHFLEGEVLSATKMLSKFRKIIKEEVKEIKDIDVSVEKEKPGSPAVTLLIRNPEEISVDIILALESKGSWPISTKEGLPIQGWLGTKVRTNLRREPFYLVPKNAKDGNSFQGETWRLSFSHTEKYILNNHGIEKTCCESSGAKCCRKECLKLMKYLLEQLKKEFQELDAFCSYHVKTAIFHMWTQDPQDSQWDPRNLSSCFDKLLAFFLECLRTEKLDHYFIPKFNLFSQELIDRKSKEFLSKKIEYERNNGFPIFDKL
Hits are given with their value; i = inactive; nt = no result given; + = active, no number; ! = not confirmed by another sample. Shown are actives, neighbours in structure and some others; about 0.3% of the full set was active somewhere. Cut-off read from the data, not from the text of the source, unless noted: active = inhibition above about 40%; inactive = the rest.

SMILES | hcGAS inh | NPYLR7 ag | mcGAS lum
CC(C)C(=O)Nc1sc2c(c1-c1nc3ccccc3s1)CCN(C(C)C)C2 | 77.8 | 66.4 | 89.7
N#CC(C#N)=c1c2nn(Cc3ccccc3)nc2c(=C(C#N)C#N)c2nn(Cc3ccccc3)nc12 | i | i | i
COc1ccc(-c2[nH]n(-c3nc4ccccc4s3)c(=O)c2C=NCCN2CCOCC2)cc1 | i | i | nt
COC(=O)c1c(C)c2c(c(C)c1O)OC(=O)c1c(C)c(Cl)c(O)c(Cl)c1O2 | i | i | i
COc1ccc(/C=C2\SC(=S)N(c3ccc(C(=O)O)cc3)C2=O)cc1OC | i | i | i
CC(=O)Oc1cccc2c1C(=O)c1c(OC(C)=O)cc(C(=O)O)cc1C2=O | 57 | i | i
CCOC(=O)Cc1cc(=O)n2[nH]c(-c3ccc(Br)cc3)cc2n1 | i | i | nt
N#Cc1c(N)nc2c(c1N)C(Sc1ccccc1)c1ccc(O)cc1O2 (configuration not stated) | i | 413 | nt
Cc1ccnc(C(C2CC2)n2cnc3sc4c(c3c2=O)CCNC4)c1 (configuration not stated) | i | i | i
COc1ccc(C)cc1NC(=O)Cn1cnc2cc(Cl)ccc2c1=O | i | i | nt
O=C1NC(=S)SC1=Cc1cc(Cl)c2c(c1)OCO2 | i | i | i
CCn1ccnc1CN1CCC2(CCCN(C(=O)c3ccccc3C)C2)C1 (configuration not stated) | i | i | i
Cc1cccc(OCC(O)CN(c2c(C)cc(C)cc2C)S(C)(=O)=O)c1 (configuration not stated) | i | i | i
COc1cccc(-c2cc(C(=O)N(CCC(=O)NCCC3CCCN3C)CC(C)C)no2)c1 (configuration not stated) | + | i | nt
N=C1C(c2nc3ccccc3s2)C(=O)CN1N1C(=O)c2ccccc2C1=O (configuration not stated) | i | i | 43
O=[N+]([O-])c1cc(NS(=O)(=O)c2cc(Cl)cc(Cl)c2)ccc1Cl | i | i | nt
CC(=O)Oc1ccc2c(c1OC(C)=O)C(=O)c1ccccc1C2=O | i | i | i
Cc1[nH]c2ccccc2c1CC(=O)NCCS(=O)(=O)N(C)C | i | i | nt
COc1cc(C=C2COc3ccccc3C2=O)ccc1OCC#N | i | i | i
CCN(CC)c1ccc2cc(C(N)=O)/c(=N\NC(N)=S)oc2c1 | i | 130.4 | i
COc1ccc(CCNC(=O)c2ccccc2N2CCC(NC(=O)c3ccc(OC)c(OC)c3)CC2)cc1OC | i | i | i
O=C1C(=Cc2cccnc2)Sc2ccccc21 | i | i | 65.4
Nc1ccccc1-c1nc(-c2ccccc2)nc2ccccc12 | i | i | i
CCCNC(=O)NNC(=O)c1cccn(Cc2cccc(Cl)c2)c1=O | i | i | nt
Cc1cc(=S)n2c([nH]c3ccccc32)c1C#N | 41 | i | nt
SMILES | hcGAS inh | NPYLR7 ag | mcGAS lum
O=c1[nH]c(CCl)nc2sc3c(c12)CCN(Cc1ccccc1)C3 | i | 45 | nt
CCCc1noc(-c2sc3nc(C)c(C)c(C)c3c2N)n1 | i | nt | nt
NC(=O)N/N=c1\oc2ccccc2cc1-c1nc2ccccc2[nH]1 | i | i | 48
CCOc1ccc(-c2cc(C(=O)N/N=C\c3ccc(O)c(OC)c3)[nH]n2)cc1 | i | i | i
CCCCCCCCCC(=O)Nc1ccc(N(C)C)c(C(=O)N2CCCC2)c1 | i | i | i
Cc1csc(N2C(=N)SCC2=O)n1 | 42 | i | i
COc1ccc(C(=O)N[C@@H]2CCCCC2NC(=O)C2CCCN(C(=O)CCc3ccccc3)C2)cc1 (some centres not stated) | i | nt | 79.3
Cc1cc(O)c(C=O)c2c1C(=O)Oc1c(C)c(O)c3c(c1O2)C(O)OC3=O (configuration not stated) | 42.2 | i | nt
Cc1csc(C(NC(=O)N2CCOC(C)C2)C2CC2)n1 (configuration not stated) | i | i | i
Nc1nnc(-c2ccccc2)o1 | i | i | nt
COc1ccc(-c2cccc(-n3cncc3C(=O)NC(C)c3ccc(Br)cc3)c2)cc1OC (configuration not stated) | i | i | i
CCN(Cc1csc(COc2cccc(C)c2C)n1)C(=O)c1ccccc1F | i | i | 88.2
Cc1cc(C)nc(SCc2cc(=O)c(OC(=O)C3c4ccccc4Oc4ccccc43)co2)n1 | i | i | 92.8
CN(Cc1ccccc1)C1=CC2=CC(=C(C#N)C#N)CCC2CC1 (configuration not stated) | i | 117.8 | nt
O=C(NC1(C(F)(F)F)CCC2(CC1)OCCO2)C1CCN(c2ncccn2)CC1 | i | i | nt
CC(N)C(=O)Nc1nnc(-c2ccccc2)s1 (configuration not stated) | i | i | i
O=c1cc(-c2ccccc2)[nH]n1-c1c(F)c(F)c(F)c(F)c1F | i | i | i
O=C1NC(=S)S/C1=C/c1cc(Br)c(O)c(Br)c1 | i | i | 42.5
COCc1cc(C)nc(NN=Cc2ccc(-c3ccc(Br)cc3)o2)c1C#N | i | i | i
N#CC(C(=O)C(F)(F)F)c1nc2ccccc2s1 (configuration not stated) | 44 | i | nt
CCCNC(=O)Cn1nc(C)c([N+](=O)[O-])c1C | i | i | nt
O=C1NC(=S)N/C1=C\c1cc(Br)c(O)c(Br)c1 | i | i | i
CC(=O)C1=C(c2ccc(F)cc2)N(C(C)=O)n2c(C)nnc2S1 | i | i | nt
COc1cc(C=C2C(=O)N(C)C(=O)N(C)C2=O)cc(I)c1O | i | i | i
Cc1cc(C)nc(SCc2cc(=O)c(OC(=O)Cc3cccs3)co2)n1 | i | i | i
SMILES | hcGAS inh | NPYLR7 ag | mcGAS lum
COc1cccc(C(=O)CSc2nnc(NC(=O)c3ccccc3OC)s2)c1 | i | i | i
O=C1/C(=C/c2ccc3ccccc3n2)Oc2cc(O)ccc21 | i | i | nt
COc1ccc(CCN2C3CCC2CC(NC(=O)C24CC[C@@](C)(C(=O)O2)C4(C)C)C3)cc1OC (some centres not stated) | i | i | i
Cc1cc(C)n(C2CCN(C(=O)COCC(F)(F)C(F)F)C2)n1 (configuration not stated) | i | nt | i
CC(c1ccc(S(N)(=O)=O)cc1)N(C)Cc1csc(C(C)(C)C)n1 (configuration not stated) | i | i | nt
COC(=O)c1cc(N)c(/C=C/c2cccs2)s1 | i | 184.4 | nt
O=C1C(Cl)=C(N2CCOCC2)C(=O)N1c1ccc(Cl)c(Cl)c1 | i | i | 49.6
COc1ccc(-c2cccc(-c3ccc(NC(=O)c4c(F)cccc4F)cc3)n2)cc1 | i | i | i
Cc1cc(C)nc(SCc2cc(=O)n3[nH]c(C)c(-c4ccccc4)c3n2)n1 | i | i | nt
COc1cc(C2CN(C(=O)CC(C)(C)C)CC2C(=O)NCC(C)C)cc(OC)c1OC (configuration not stated) | i | i | nt
Cc1ccc(N2C(=O)NC(=O)/C(=C\c3ccc(N(C)C)o3)C2=O)cc1 | i | i | i
COc1cc(C=CC(=O)c2ccc3c(c2)OCCO3)cc(Br)c1O | i | 145 | i
COCc1[nH]n2c(=O)cc(Cc3ccccc3)nc2c1-c1ccccc1 | 56.5 | i | nt
COc1ccc(CCNC(=O)c2ccccc2N2CCC(NC(=O)c3ccc(F)cc3F)CC2)cc1OC | i | i | i
Cc1ccc(C(C)C)c(OCC(=O)N2CCC(C(=O)Nc3ccc4c(c3)OCO4)CC2)c1 | i | i | nt

Compound activity from PubChem BioAssay.
